Assay results reported in PubChem BioAssay (NCI).
Compounds without any hit were thinned out: in the full panel of roughly 83,000, 20% have a hit.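 Negative percent growth values reflect cell death: -40 means 40% of the cells present at the start died, and -100 means all died.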 Values without a mark were called inactive. Active and inactive are the calls of the source. Rule for the calls: active = growth percent below 10; inactive = the rest.

test system: MALME-3M melanoma; assay: NCI-60 one-dose screen, 48 h (100 = growth as untreated, 0 = no growth, -100 = all killed); conditions: 10 µM unless noted

Row | Structure (SMILES) | growth
1 | CC(=O)CCC(=O)OCc1cc(=O)c(O)co1 | 95.5%
2 | O=C(c1nc2ccccc2[nH]1)C1C(c2ccc(Cl)cc2)C2CC3CCCC[C@H]3N2[C@@]12C(=O)Nc1cc(Cl)ccc12 (stereo partly drawn) | 43.9%
3 | COc1cccc(-c2nc3occn3c2-c2ccnc(NCCNS(=O)(=O)c3cccc4ccccc34)n2)c1 | 111%
4 | COc1cc(-c2n/c(=C\c3c(O)[nH]c4ccc(Cl)cc34)cc3c2=Nc2ccccc2-3)ccc1F | -66.4% (active)
5 | NNC(=O)c1ccc(-n2nc(-c3ccccc3)c3ccccc32)cc1 | 90.2%
6 | O=C1Nc2cc(-c3cccc(O)c3)ccc2/C1=C/c1ccc[nH]1 | 16.1%
7 | COc1cccc(/C=N/NC(=O)c2cnn3c2NC(c2ccccc2)C3)c1Oc1ccccc1 (stereo not drawn) | 75.3%
8 | S=c1cc(S)c2cc(Br)ccc2[nH]1 | 98.4%
9 | O=C(NCCc1ccccc1)Nc1ccc2cc3ccc(NC(=O)NCCc4ccccc4)cc3nc2c1 | -13.8% (active)
10 | CCN(CC)CCCC(C)Nc1cc(O)cc2cccnc12 (stereo not drawn) | 128%
11 | CCOC(=O)C1=C(C)NC(SCc2cc(=O)oc3ccc(F)cc23)=N[C@@H]1c1cccc2ccccc12 | 112%
12 | COc1ccc(C(=O)c2cc(OC)c(OC)c(OC)c2)cc1O | 35.2%
13 | CCCOC(=O)N[C@H]1CCc2c(Cl)c(OC)c(OC)c(OC)c2-c2ccc(SC)c(=O)cc21 | 25.2%
14 | Cc1ccc(/C=N/NC(=O)CSc2nc3ccccc3c(=O)n2Cc2ccc(S(N)(=O)=O)cc2)cc1 | 97%
15 | O=C(CCN1CCCC1)Nc1ccc2c(NCCCCc3ccccc3)c3ccccc3nc2c1 | -88.7% (active)
16 | CSc1nc2sc3cccc(Cl)c3n2c(=N)c1C#N | 95.3%
17 | C#CCNC(=O)c1cccc2c1cc(C)n2-c1nc2c(c(NCc3ccccc3)n1)CCCC2 | -59% (active)
18 | Cc1ccc(S(=O)(=O)NNC(=O)/C(=C\c2ccc(Cl)cc2)c2nc3ccccc3s2)cc1 | 98.6%
19 | O=[N+]([O-])CC(c1ccccc1)c1c[nH]c2ccccc12 (stereo not drawn) | 57.3%

Row | Structure (SMILES) | growth
20 | Nc1nc(Nc2ccccc2SSc2ccccc2Nc2nc(N)nc(-c3ccc(C(F)(F)F)cc3)n2)nc(-c2ccc(C(F)(F)F)cc2)n1 | 93%
21 | CCCCCC(=O)Oc1ccc(/C(=C(\C)c2ccccc2)c2ccc(OCCN3CCCCC3)cc2)cc1 | 68%
22 | C/C(=N\Nc1cc(C)nc2ccc(Br)cc12)c1ccc([N+](=O)[O-])cc1 | 123%
23 | COc1cccc(-c2ccc3c(c2)NC(=O)/C3=C\c2ccc[nH]2)c1 | 51.9%
24 | CCC(=O)Oc1ccc(/C(=C(\C)c2ccccc2)c2ccc(OCCN3CCCCC3)cc2)cc1 | 79%
25 | COc1cc(CC(=O)c2ccc(O)c(OC)c2)ccc1O | 107%
26 | Brc1ccc2[nH]cc(-c3cncn3CCc3ccccc3)c2c1 | 65%
27 | CCNC(=O)Oc1ccc(/C(=C(\C)c2ccccc2)c2ccc(OCCCN(C)C)cc2)cc1 | 40.9%
28 | O=C(/C=C/c1ccc(F)cc1)c1ccc(NC(=O)N2CCN(c3cc4c(cc3F)c(=O)c(C(=O)O)cn4C3CC3)CC2)cc1 | 91.3%
29 | O=S(=O)(NCCNc1nccc(-c2c(-c3cccc(O)c3)nc3occn23)n1)c1ccccc1 | 2.3% (active)
30 | COc1ccc(C(=O)c2cc(C)c(OC)c(C)c2)c(OC)c1N(C(=O)CCl)C(=O)CCl | 49.8%
31 | O=C(/C=C/c1ccc[nH]1)c1ccc(-n2ccc(C(F)(F)F)n2)c(F)c1 | 84.6%
32 | COc1ccc(C(=O)C2C(C#N)C(C#N)C3c4ccccc4C=CN23)cc1 (stereo not drawn) | 92.1%
33 | c1ccc(-c2cn3c(ccc4ccccc43)n2)cc1 | 80.7%
34 | CNC(=O)c1cccc(Cn2nc(C)c(NC(=O)c3ccc(COc4ccc(C(F)(F)F)cc4C)cc3)c2C)n1 | 83.8%
35 | COc1ccc(OC)c(-c2cc(-c3ccc(Cl)cc3)c3c(N)c(C(=O)c4ccc(Cl)cc4)sc3n2)c1 | 89.7%
36 | CCCOc1ccc(/C=N/Nc2cc(C)nc3ccc(Cl)cc23)cc1 | -59% (active)
37 | O=C(Cc1ccccc1)NNc1nc(Cl)nc(N2CCN(C(c3ccccc3)c3ccccc3)CC2)n1 | 99.6%
38 | C#CCNC(=O)[C@H](Cc1ccccc1)NC(=O)[C@]12CC[C@@H](C(=C)C)[C@@H]1[C@H]1CC[C@@H]3[C@@]4(C)CCC(=O)C(C)(C)[C@@H]4CC[C@@]3(C)[C@]1(C)CC2 | 88.8%
